This is one part of a sample in which hits are shown more often than they occur.
HT1080NT lethal – kills 2HG-producing HT-1080-NT fibrosarcoma cells. actives 1.6% (n = 360,000). Potency, µM (highest dose often 46.1 µM), for the others: at the top dose activity, negative = less viability, actives largely listed as cytotoxic. HT-1080-NT fibrosarcoma viability, CellTiter-Glo ATP luminescence, 48 h;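 note: NT is the 2HG producing partner of a matched IDH1 knockdown line; potency is the fitted concentration of half-maximal effect; 0% = DMSO-treated cells and -100% = media-only wells without cells; nearly all actives have a fitted effect of over 55% in size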
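Fibrosarcoma NT cells, 750 per well in 5% FBS RPMI, were exposed to compound for 48 hours. Viability: CellTiter-Glo luminescence.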
DT40 TDP1 CPT – growth inhibition of DT40 Tdp1-/-;hTDP1 cells with camptothecin (screen for TDP1 inhibitors); chicken DT40 Tdp1-/-;hTDP1 cells + 20 nM CPT, ATP luminescence, 48 h; Potency, µM (top dose mostly 46.2 µM), for the others: at the highest dose activity change, negative = growth inhibition, actives largely listed as inhibitors; actives 12% (n = 420,000); AID 686979; note: potency is the fitted concentration of half-maximal effect; nearly all actives have a fitted effect of over 55% in size
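Chicken DT40 Tdp1-/- cells stably complemented with human TDP1 were seeded at 400 cells/well in medium containing 20 nM camptothecin, exposed to pin-transferred compounds, and grown at 37 °C for at least 48 hr. Viability was read as ATP luminescence.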
TDP1 cell noCPT – qHTS for Inhibitors of human tyrosyl-DNA phosphodiesterase 1 (TDP1): qHTS in cells in absence of CPT; DT40 Tdp1-/- hTDP1 cells, no CPT, ATP luminescence, 48 h; Potency, µM (highest dose often 46.2 µM), for inactives: at the top dose activity change, negative = growth inhibition, most hits filed as inhibitors; actives 15% (n = 420,000); AID 686978, 2013; note: potency is the fitted concentration of half-maximal effect; nearly all actives have a fitted effect of over 55% in size
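A cellular qHTS used chicken DT40 cells lacking endogenous Tdp1 but carrying stably transfected human TDP1. Compounds were applied without camptothecin, and cell growth kinetics were judged by ATP-dependent luminescence after ≥48 hr.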
IL-1B inflam inh – blocks inflammasome-driven IL-1 beta release. THP-1 LPS/ATP IL-1B secretion, AlphaLISA, 16 h; stronger effect = lower value. activity change, % at 57.5 µM. AID 743279. actives 4.7% (n = 360,000); in the data active = activity change below about -50%; inconclusive = mostly about -30% to -49%
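Secreted IL-1B measured by AlphaLISA bead assay after 16 h compound exposure of THP-1 cells; compounds (final up to 57.5 uM) added 1 h before LPS (250 ng/mL) and ATP (1.25 mM) stimulation; lower signal means less secretion.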
HT1080 IDH1KD tx – toxicity to HT-1080 IDH1 knockdown cells (counter line) | HT-1080 IDH1 knockdown viability, ATP luminescence, 48 h | actives 2% (n = 360,000) | AID 686971 | Potency, µM (doses to about 46.1 µM), without a hit: top-dose activity, negative = toxicity, actives largely listed as cytotoxic;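 note: potency is the fitted concentration of half-maximal effect; 0% = DMSO wells and -100% = cell-free medium wells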
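Assay cells: HT-1080 with IDH1 knockdown, 750 per well, RPMI/5% FBS. Exposure: 48 h at 37 °C following 2 h pre-incubation. Read: CellTiter-Glo luminescence; fitted concentration-response, curve class assigned.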
12-LOX inh – inhibitors of human 12S-lipoxygenase ALOX12 | Potency, µM (series often up to 108 µM), for inactives: at the highest dose activity change, negative = inhibition, most hits filed as inhibitors | AID 1671190 | P18054 | actives 1.1% (n = 580,000) | purified 12hLO, xylenol orange hydroperoxide absorbance; note: potency is the fitted concentration of half-maximal effect
Target sequence (P18054 whole entry, looked up): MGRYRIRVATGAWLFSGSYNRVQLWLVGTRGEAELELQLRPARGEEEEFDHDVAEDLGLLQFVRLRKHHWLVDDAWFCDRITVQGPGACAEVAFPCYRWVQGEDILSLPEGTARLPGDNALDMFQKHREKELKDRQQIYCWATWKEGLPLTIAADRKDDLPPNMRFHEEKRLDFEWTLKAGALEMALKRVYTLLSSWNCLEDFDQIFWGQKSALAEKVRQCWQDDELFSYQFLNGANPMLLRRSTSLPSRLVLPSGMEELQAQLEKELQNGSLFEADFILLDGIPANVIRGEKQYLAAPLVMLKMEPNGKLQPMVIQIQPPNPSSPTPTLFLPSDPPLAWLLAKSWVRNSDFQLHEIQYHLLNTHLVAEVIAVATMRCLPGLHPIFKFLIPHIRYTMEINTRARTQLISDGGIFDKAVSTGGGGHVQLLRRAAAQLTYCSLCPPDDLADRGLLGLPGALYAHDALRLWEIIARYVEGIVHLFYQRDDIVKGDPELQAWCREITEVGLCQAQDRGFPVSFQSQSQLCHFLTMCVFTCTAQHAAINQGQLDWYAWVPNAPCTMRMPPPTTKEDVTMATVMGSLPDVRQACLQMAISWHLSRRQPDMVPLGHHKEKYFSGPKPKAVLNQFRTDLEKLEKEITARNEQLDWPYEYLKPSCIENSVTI
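Hydroperoxide product was detected by ferrous iron/xylenol orange as the 573 to 405 nm absorbance ratio. Arachidonic acid at 40 uM (final) was turned over for 30 min at room temperature by 150 nM human 12hLO, pH 7.0 Hepes buffer, after 15 min compound preincubation.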
* marks the source's active call; other numbers are inactive results; ? = inconclusive; nt = no result shown; [ ] = another dose, or the depositor's remark. Unless noted, calls come from the whole dose curve; as a rule, active = well fitted curve in the direction sought with a large enough effect; inconclusive = small, poorly fitted or top-dose-only effect, or another doubt; inactive = no such curve, though single readings can be large; an effect the other way counts as inactive or inconclusive. Unless noted, % is set by controls: 0 for no effect and ±100 for the full control effect.

SMILES	HT1080NT lethal	DT40 TDP1 CPT	TDP1 cell noCPT	IL-1B inflam inh	HT1080 IDH1KD tx	12-LOX inh
O=C(NCCc1noc(-c2ccncc2)n1)C1(S(=O)(=O)c2ccc(Cl)cc2)CC1	nt	nt	nt	nt	nt	8%
Cc1ccc(S(=O)(=O)N2[C@@H](c3ccc(F)cc3)C(C(=O)O)=CC[C@H]2c2cccc(C)c2)cc1	16%	7%	4%	23	-3%	-34%
NC1=NC[C@@H](Cc2ccc(O)cc2)N1CCC12CC3CC(CC(C3)C1)C2	-7%	21µM*	21µM*	-6	-10%	?
Oc1cccc(-c2nc3ccc4ccccc4c3c3c2CCC3)c1	?	?	21µM*	0	?	-23%
CN(C(=O)/C=C/c1ccc([N+](=O)[O-])s1)c1ccccc1	-2%	10µM*	5.2µM*	-52*	?	-14%
CC1(C(=O)NC2CCCCCC2)CCN1C(=O)Cc1ccc(-c2ccccc2)cc1 (stereo unspecified)	?	?	15µM*	-8	?	-2%
O=C(CCCSc1nc2ccccc2[nH]1)NC(c1ccccc1)c1ccccc1	-4%	12µM*	15µM*	27	-4%	-11%
Cc1ccc(C)c(CN2CCC(CNS(=O)(=O)c3csc(C(N)=O)c3)CC2)c1	nt	nt	nt	nt	nt	-9%
O=C1OCCN1C(=O)[C@H]1[C@H](c2ccccc2)C(c2cccc(Cl)c2)=NN1c1ccc(Br)cc1	-3%	-12%	-11%	0	-17%	-10%
NCCC(=O)[N-][C@@H](Cc1cnc[nH]1)C(=O)O.[Zn]	nt	-1%	3%	nt	nt	nt
Cc1ccc(-c2nc3ccccc3[nH]2)cc1NC(=O)c1ccc2c(c1)OCO2	-7%	?	?	-17	-12%	16%
O=C(Nc1ccc(OCC(F)(F)F)cc1)c1n[nH]c(=O)c2ccccc12	nt	nt	nt	nt	nt	-21%
CC(=O)CC[N+](C)(C)C	-7%	13µM*	15µM*	-96*	?	?
C[C@H](CO)N1C[C@H](C)[C@@H](CN(C)C(=O)Nc2ccc3c(c2)OCO3)Oc2c(NC(=O)Nc3ccc4c(c3)OCO4)cccc2C1=O	0%	16µM*	23µM*	-11	-8%	-1%
CCCCNC(=O)CN1CCN(Cc2nc3ccccc3o2)CC1	nt	nt	nt	nt	nt	100%
Cc1cc(Nc2ccc(Cl)cc2)nc(NCc2ccccc2)n1	?	7.3µM*	8.2µM*	?	?	?
COc1ccc(OC)c(-c2noc(CSc3nnc(C)n3-c3cccc(C)c3)n2)c1	nt	nt	nt	nt	nt	1%
O=C(/C=C/c1cccc([N+](=O)[O-])c1)Nc1cccc(NC(=O)c2cccs2)c1	-19%	5.8µM*	18µM*	-60*	-6%	-9%
Cc1ccc(NC(=O)C(=O)NCCN2CCN(S(=O)(=O)c3ccc4ccccc4c3)CC2)cc1	nt	nt	nt	nt	nt	-25%
COc1cc(NC(=O)CN2C(=O)C(c3ccc(C)cc3)=NC23CCCCCC3)cc(OC)c1	nt	?	?	nt	nt	0%
COc1ccc(C(=O)N(c2ccc(C)cc2)S(=O)(=O)c2ccc(C)cc2)cc1	nt	18µM*	23µM*	nt	nt	?
Cc1cc(C(=O)CSc2nc3ccccc3c(=O)n2C)c(C)n1Cc1ccc2c(c1)OCO2	1%	5.8µM*	6.5µM*	-19	5.8µM*	?
O=C(Nc1ccc2c(c1)OCO2)c1cccc2c1CCN2C(=O)Nc1ccc(F)cc1	nt	nt	nt	nt	nt	1%
CC1C/C(=C/c2ccccn2)C(=O)/C(=C/c2ccccn2)C1 (stereo unspecified)	0.65µM*	0.52µM*	0.52µM*	-54*	0.58µM*	nt
NC(=O)c1cc[nH]c1C1CCCN(C2CCN(CCc3ccccc3)CC2)C1 (stereo unspecified)	nt	nt	nt	nt	nt	10%
SMILES	HT1080NT lethal	DT40 TDP1 CPT	TDP1 cell noCPT	IL-1B inflam inh	HT1080 IDH1KD tx	12-LOX inh
COc1ccccc1Nc1sc(C(=O)c2ccc(Br)cc2)c(N)c1C(N)=O	nt	nt	nt	nt	nt	-34%
Cc1cccc(OCC(=O)NCC(=O)N/N=C/c2ccccc2)c1	2%	6%	-20%	-1	2%	6%
COc1ccc([C@H]2CC(=O)C=C(c3ccc4[nH]ccc4c3)C2)cc1OC	-10%	?	?	-1	-1%	?
CC(=O)c1ccc(N2CCN(C(=O)c3ccco3)C(C)C2)c(F)c1 (stereo unspecified)	13%	?	26µM*	-5	6%	?
Cc1cccc(NC(=O)c2ccccc2SCc2ccc(F)cc2)n1	-6%	?	15µM*	16	8%	-2%
Cc1cc(C)n(/N=C/c2ccc(O)cc2)c(=O)c1C#N	16%	-22%	-18%	-3	18%	-32%
Cc1ccc(NC(=O)N2CCC(CCNC(=O)C3CC3)CC2)cc1F	nt	nt	nt	nt	nt	20%
CN(C(=O)c1cccc(NC(=O)Cc2ccc(NC(=O)C3CCN(C(=O)CCc4ccccc4)CC3)cc2)c1)C1CCCCC1	-10%	21µM*	15µM*	-9	-27%	-28%
O=C(Nc1nccs1)c1ncc(Cl)c(Cl)c1Cl	?	21µM*	15µM*	-56*	-25%	1%
CCOC(=O)c1c(C)[nH]c(C)c1C(=O)COC(=O)c1ccc(OC)cc1	0%	-15%	-16%	-6	-11%	2%
O=C(/C=C/c1cccc([N+](=O)[O-])c1)Nc1cccc(NC(=O)c2ccco2)c1	0%	?	16µM*	-95*	-2%	-18%
CC(=O)c1cn(CCOc2ccc(F)cc2)c2ccccc12	?	15µM*	?	0	?	7%
CC1(C(=O)NS(C)(=O)=O)CCN1C(=O)Cc1ccc(-c2ccccc2)cc1 (stereo unspecified)	?	-11%	-4%	5	9%	?
CCOCCCNc1nc(C(F)(F)F)nc2c1nnn2Cc1ccccc1Cl	?	18µM*	15µM*	-20	0%	0%
O=C(NNC(=O)C(c1ccccc1)c1ccccc1)c1ccccn1	?	2.9µM*	2.3µM*	-68*	?	11%
CNC(=O)C1(N2CCC[C@H]2C(=O)NCCNC(C)=O)CCCCC1	nt	nt	nt	nt	nt	-8%[176 µM]
COc1ccc(OC)c(-c2noc(N3CCN(c4ccc(Cl)cc4)CC3)n2)c1	nt	?	15µM*	nt	nt	-30%
C#CCN(C[C@@H]1[C@@H](OC(=O)NCc2ccco2)[C@@H](OC(=O)NCc2ccco2)Cn2c(=O)ccc(=O)n21)S(=O)(=O)c1ccc(C)cc1	15µM*	4.6µM*	4.6µM*	-109*	?	-18%
Cc1ccc(C)c(N(C)C(=O)Cn2nc(Cc3ccncc3)c3ccccc3c2=O)c1	nt	nt	nt	nt	nt	-2%
COc1ccc(OC)c(NC(=O)c2nc(SCc3ccc(F)cc3)ncc2Cl)c1	nt	-11%	-14%	nt	nt	-4%
COc1ccc(-c2noc(CSc3nnc(Cc4ccccc4)n3-c3ccccc3)n2)cc1OC	nt	23µM*	13µM*	nt	nt	-11%

Assay outcomes from PubChem BioAssay.
